Assay outcomes (PubChem)
Sm TGR block = blocks Schistosoma mansoni thioredoxin glutathione reductase. 3% of 360,000 active. Potency, µM (top dose mostly 114 µM), without a hit: at the highest dose activity change, negative = inhibition, hits mostly inhibitors. Q962Y6. AID 485364. purified TGR, DTNB reduction, TNB absorbance 405 nm; note: potency is the fitted concentration of half-maximal effect; nearly all actives have a fitted effect of over 60% in size
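TGR 20 nM + NADPH 100 uM (dispensed conc.), cpd preinc 15 min RT; start with NADPH (500 uM addition) then DTNB (15 mM addition). Kinetic TNB absorbance, 405 nm filter. Four-parameter Hill fit across titration.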
RE007 growth inh = less growth of the S. pombe RE007 Vpr strain; AID 651644; 0.21% of 360,000 active; Potency, µM (series often up to 92.2 µM), for the others: at the highest dose activity change, negative = less growth, usual class: inhibitors; S. pombe RE007 Vpr strain, BacTiter-Glo ATP luminescence, 24 h; active = well fitted falling curve with a large enough effect; inconclusive = small, poorly fitted or top-dose-only effect; inactive = no such curve, though single readings can be large or run the other way; note: potency is the fitted concentration of half-maximal effect; nearly all actives have a fitted effect of over 50% in size
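Fission yeast strain RE007, carrying one chromosomally integrated HIV-1 vpr copy, was seeded at OD 0.01 in PMG+AL medium with 23 nL pinned compound. After 24 h at 30 °C and 99% humidity, viability was read by BacTiter-Glo luminescence.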
FMDV antiviral = antivirals against foot and mouth disease virus | Potency, µM (titrated, usually from 57.9 µM), for inactives: at the highest dose activity change, negative = inhibition, most hits filed as inhibitors | AID 1159524 | FMDV antiviral cell-based qHTS | 1.2% of 410,000 active; calls by dose curve; tested in HEK293T cells; note: read-out not given here; potency is the fitted concentration of half-maximal effect; nearly all actives have a fitted effect of over 45% in size
Tb PYK inh = inhibitors of Trypanosoma brucei pyruvate kinase; Potency, µM (doses to about 76.8 µM), without a hit: at the highest dose activity, negative = inhibition, usual class: inhibitors; Q57TT1; TbPYK enzyme, Kinase-Glo Plus ATP luminescence, 45 min; 0.12% of 410,000 active; note: potency is the fitted concentration of half-maximal effect; nearly all actives have a fitted effect of over 50% in size
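Glycolytic pyruvate kinase of T. brucei was incubated with substrate, test compound and 130 uM ADP for 45 minutes at room temperature. Luminescent Kinase-Glo Plus signal was measured after 10 minutes.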
HCMV inh = inhibitors of human cytomegalovirus. HFF cells, HCMV-luciferase reporter, 72 h; active compounds read low. activity change, negative = inhibition, % at 57.5 µM. 4.5% of 410,000 active. AID 1259415; in the data active = activity change below about -60%; inconclusive = no clear call, values can overlap the other calls; inactive = above about -39%
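Two-dose cell screen: HFF monolayers treated with compounds and infected with luciferase-expressing HCMV at 1 PFU/cell, 72 h at 37C, then lysed for luciferase measurement.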
Giardia FBPA inh = blocks Giardia fructose-bisphosphate aldolase activity; purified Giardia FBPA; Potency, µM (top dose mostly 59.6 µM), without a hit: at the top dose activity, negative = inhibition, actives largely listed as inhibitors; 0.71% of 290,000 active; AID 2451; note: potency is the fitted concentration of half-maximal effect; nearly all actives have a fitted effect of over 55% in size
Target sequence (A8B2U2 whole entry, looked up): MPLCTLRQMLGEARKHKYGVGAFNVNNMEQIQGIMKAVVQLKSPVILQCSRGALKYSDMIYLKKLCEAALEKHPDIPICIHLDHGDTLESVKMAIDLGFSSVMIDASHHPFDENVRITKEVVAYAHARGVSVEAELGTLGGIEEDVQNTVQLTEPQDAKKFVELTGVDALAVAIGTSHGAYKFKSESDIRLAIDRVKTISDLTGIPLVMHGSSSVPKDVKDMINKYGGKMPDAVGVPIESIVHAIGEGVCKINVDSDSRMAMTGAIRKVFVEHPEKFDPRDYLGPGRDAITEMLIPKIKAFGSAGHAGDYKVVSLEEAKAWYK
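Giardia FBPA (40 nM reagent) was preincubated 10 min at RT with compound (up to 57.5 uM final), then substrate plus GAPDH/TPI/NAD/arsenate coupling system with diaphorase/resazurin was added; resorufin fluorescence (525/598 nm) was read after 20 min.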
* = called active by the depositor; ? = inconclusive; nt = no result given; [ ] = remark or other dose. The list is not random: actives were taken first. Their share in the collection is about 7.7%. Unless noted, calls come from the whole dose curve; as a rule, active = well fitted curve in the direction sought with a large enough effect; inconclusive = small, poorly fitted or top-dose-only effect, or another doubt; inactive = no such curve, though single readings can be large; an effect the other way counts as inactive or inconclusive. % is set by controls: 0 for no effect and ±100 for the full control effect.

SMILES	Sm TGR block	RE007 growth inh	FMDV antiviral	Tb PYK inh	HCMV inh	Giardia FBPA inh
CCOC(=O)[C@H](CCc1ccccc1)NC(C)C(=O)N1CC2(CC1C(=O)O)SCCS2 (stereo not given in full)	nt	nt	nt	0%	nt	nt
Cc1cc(C(=O)CN2C(=O)NC(C)(c3ccccc3)C2=O)c(C)n1CC1CCCO1 (stereo not given)	-9%	5%	26%	-1%	nt	-2%
COc1cccc(CNC(=O)c2c(OC)cc(=O)n3c2CCN(C(=O)C2CC24CCCCC4)CC3)c1 (stereo not given)	nt	nt	-7%	nt	nt	nt
CCOC(=O)/C(C)=N/Nc1nc(-c2ccc(NC(C)=O)cc2)cs1	11µM*	-14%	-14%	-10%	15	?
Cc1ccc(Cn2c(SCCN3CCCCC3)nc3c2c(=O)n(C)c(=O)n3C)cc1	0%	-15%	0%	-13%	-100*	-6%
CC(=O)Nc1nc2n(n1)C(c1ccccc1)C=C(c1ccccc1)N2 (stereo not given)	4µM*	5%	nt	-7%	nt	-18%
CC(=O)c1ccc(NS(=O)(=O)c2ccccc2)cc1	2%	-17%	14%	0%	?	11%
CCCCN(C)CCCNC(=O)Cn1ncc2c3ccccc3n(Cc3ccccc3F)c2c1=O	-10%	nt	0%	0%	-105*	nt
CCCOc1ccccc1C(=O)N(Cc1cccc(Br)c1)C1CCS(=O)(=O)C1 (stereo not given)	1%	13%	0.71µM*	0%	-32	nt
COc1ccc(N2C(=O)C(OC(C)=O)C2c2ccc(C)cc2)cc1 (stereo not given)	-1%	32%	9%	-4%	-64*	-2%
COc1ccccc1-c1nnc(NC(=O)c2ccc(S(=O)(=O)N3CCOCC3)cc2)o1	3%	-5%	-19%	-1%	7	nt
COc1ccc(C2CN=NC2C(=O)c2ccccc2)cc1 (stereo not given)	?	nt	39%	7%	-64*	0%
CCOC(=O)C1(Cc2cccc(OC)c2)CCN(C/C=C/c2ccc(OC)cc2)CC1	1%	-29%	14µM*	0%	?	-7%
CN(C)c1oc(/C=C/c2cccs2)nc1S(=O)(=O)c1ccccc1	35µM*	-6%	-4%	6%	?	-10%
O=C(Cn1cc(S(=O)(=O)Cc2cccc(Cl)c2)c2ccccc21)NCCc1ccccc1	4%	nt	5%	3%[15.4 µM]	0	nt
CC[C@H](C)[C@H](NC(=O)[C@H](Cc1ccc(O)cc1)NC(=O)CNC(=O)[C@@H]1CCCN1C(=O)[C@H](CC(=O)O)NC(=O)[C@@H](N)CS)C(=O)NCC(=O)N[C@@H](CO)C(=O)N[C@@H](CCCN=C(N)N)C(N)=O	nt	nt	nt	nt	nt	-1%
CCOC(=O)C1=C(c2ccccc2)OC(N)=C(C#N)C1c1ccc(Cl)s1 (stereo not given)	?	-4%	-17%	0%	-35	-8%
CCOc1ccc(S(=O)(=O)n2cnc3cc(C)c(C)cc32)cc1	8%	5%	?	2%	-86*	-17%
CCOc1cc(C2c3c(-c4cc(C)ccc4O)n[nH]c3C(=O)N2CCCOC(C)C)ccc1O (stereo not given)	8%	nt	-6%	-9%	-68*	nt
Cc1ccc(CSc2nnc(CCNC(=O)OC(C)(C)C)o2)cc1	1%	2%	?	-6%	14	-1%
CCn1c(SCC(=O)Nc2ccc(C)cc2Br)nnc1-c1nonc1NC(C)=O	-12%	nt	-13%	-1%	-27	nt
Cn1c(/C=C/c2ccc([N+](=O)[O-])o2)nc2ccccc2c1=O	?	?	25µM*	-5%	nt	nt
C=C(C)CNC(=S)Nc1cccc(S(=O)(=O)NC2=NCCC2)c1	56µM*	-2%	36%	-5%	-34	-3%
